PubChem BioAssay (EPA / NIEHS)
Values joined by “and” are separate entries in the source; they are usually repeats but may differ in a detail not shown here. Equal values may be shown once. Records with an inconclusive call do not appear. Active and inactive are the calls of the source. The calls were made as follows, unless noted: active = hit-call score of the fitted dose curve at least 0.9, where 1 is the maximum; inactive = score below 0.9.

Legend:
[1] = CCTE_Shafer_MEA_dev_network_spike_number: CCTE's Neural Network Formation Assay for Number of Network Spikes, Shafer Lab (AID 2284048);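 also: synchronized bursts across electrodes counted on days 5 7 9 12 and integrated as AUC; fit as a loss of signal meaning fewer network spikes than DMSO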
Method in brief: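 Primary rat cortical neurons were seeded at 1.5 x 10^5 cells/well on PEI-coated 16-electrode MEA wells with laminin, exposed from plating day 0, compound renewed at DIV 5 and 9. Network spikes were recorded on days 5, 7, 9, 12 and summarized as trapezoidal AUC versus DMSO.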

[2] = CCTE_Shafer_MEA_dev_spike_duration_mean: CCTE's Neural Network Formation Assay for Mean Spike Duration, Shafer Lab (AID 2284051);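 also: mean network spike duration pooled as area under curve over DIV 5 to 12 recordings; potency for a decrease in mean network spike duration versus DMSO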
Method in brief: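 Readout is the average length of network spikes, clustered firing across electrodes, summed over DIV 5, 7, 9 and 12 as area under the curve. Neurons from rat cortex developed networks on MEA plates under continuous 12-day exposure.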

[3] = CCTE_Shafer_MEA_dev_network_spike_duration_std: CCTE's Neural Network Formation Assay for Standard Deviation of Network Spike Duration, Shafer Lab (AID 2284052);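 also: area under curve of spike duration SD across recording days 5 to 12; hits are decreases in network spike duration SD versus DMSO vehicle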
Method in brief: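 Read-out is the trapezoidal area-under-the-curve across recordings made on days 5, 7, 9 and 12, fitted in the negative direction against DMSO baseline. Neurons were primary rat cortical cells treated from day 0, with treatment renewed at each feed.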

[4] = CCTE_Shafer_MEA_dev_per_network_spike_spike_number_mean: CCTE's Neural Network Formation Assay for Mean Number of Spikes in a Network Spike, Shafer Lab (AID 2284053);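 also: fitted as decrease in spikes per network spike relative to DMSO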
Method in brief: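 Continuous twelve-day exposure of developing rat cortical networks grown over 16 microelectrodes per well; spontaneous firing is captured at four time points, and the per-network-spike spike number is integrated over development by trapezoidal AUC.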

[5] = CCTE_Shafer_MEA_dev_per_network_spike_spike_percent: CCTE's Neural Network Formation Assay for Percent of Spikes in a Network Spike, Shafer Lab (AID 2284054)
Method in brief: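 Primary rat cortical neurons on 16-electrode MEA wells (PEI-coated, laminin at plating), exposed from day 0 with renewal at DIV 5 and 9; spikes within 0.05 s of network-spike peaks over total spikes, AUC across days 5, 7, 9, 12.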

[6] = CCTE_Shafer_MEA_dev_LDH: CCTE's Lactate Dehydrogenase Assay for Cytotoxicity in the Neural Network Formation Assay, Shafer Lab (AID 2284068; active = hit-call score of the fitted dose curve at least 0.9, where 1 is the maximum;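 also: exposure for twelve days from plating with re-dosing on DIV 5 and 9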)
Method in brief: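 Cytotoxicity companion to network-formation recordings: rat cortical neurons received compound over 12 days of development, re-dosed at DIV 5 and 9 feeds. Viability was inferred from LDH enzyme activity relative to DMSO.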

[7] = UKN5_HCS_SBAD2_neurite_outgrowth: University of Konstanz (UKN) Leist Lab Neurite Outgrowth Assay in human iPSC-derived immature Dorsal Root Ganglia Neurons (UKN5) (AID 2284070); settings: actives raise or lower the signal
Method in brief: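 Read-out: calcein-AM-stained neurite area by high-content imaging, Hoechst H-33342 for viability, after 24 h exposure of iPSC-derived immature dorsal root ganglia neurons. Activity fitted in both directions relative to DMSO baseline.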

[8] = CCTE_Shafer_MEA_dev_AB: CCTE's Alamar Blue Assay for Cytotoxicity in the Neural Network Formation Assay, Shafer Lab (AID 2284083; active = hit-call score of the fitted dose curve at least 0.9, where 1 is the maximum;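 also: resazurin reduction fluorescence as viability of cultured neurons; twelve days of exposure from plating with re-dosing on DIV 5 and 9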)
Method in brief: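 Fluorescent resazurin reduction serves as the viability read-out, with DMSO as negative control and baseline. Cells were primary rat cortical neurons grown on MEA plates and dosed from day 0 to day 12, treatment renewed on DIV 5 and 9.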

[9] = CCTE_Shafer_MEA_dev_mutual_information_norm: CCTE's Neural Network Formation Assay for Mutual Information Normalization, Shafer Lab (AID 2284091);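 also: mutual information between electrodes summarised as area under curve across four recording days; potency is for a decrease in mutual information relative to DMSO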
Method in brief: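 Rat cortical cultures, 48-well MEA, continuous exposure DIV 0–12 with full media/compound change DIV 5 and 9. Readout: inter-electrode mutual information, AxIS adaptive spike detection; AUC across DIV 5/7/9/12 recordings; DMSO baseline, negative fitting direction.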

[10] = CCTE_Shafer_MEA_dev_correlation_coefficient_mean: CCTE's Neural Network Formation Assay for Mean Correlation Coefficient, Shafer Lab (AID 2284093);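 also: well mean pairwise spike train correlation integrated as AUC over recording days 5 to 12; potency fitted for loss of correlation relative to DMSO vehicle wells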
Method in brief: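 Read-out: well-mean correlation coefficient of spike trains between electrode pairs, collapsed over four recording days as trapezoidal area-under-the-curve. Developing rat cortical neuron networks grown on MEAs received test chemical continuously from plating.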

[11] = UKN2_HCS_IMR90_neural_migration: University of Konstanz (UKN) Leist Lab Neural Crest Cell Migration Assay in human induced IMR90 Pluripotent Stem Cells (UKN2) (AID 2284204); settings: actives raise or lower the signal
Method in brief: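 iPSC-derived IMR90 neural crest cells on PLO/laminin/fibronectin were seeded around silicone stoppers; after stopper removal, migration in N2-S medium with EGF and FGF ran 24 h before 24 h chemical exposure. Calcein-AM/Hoechst high-content imaging; bidirectional fit versus DMSO.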

[12] = IUF_NPC1b_proliferation_BrdU_72hr: Leibniz Research Institute for Environmental Medicine (IUF) 72-hour Neural Progenitor Cell Bromodeoxyuridine (BrdU) Proliferation Assay (NPC1b) (AID 2284207)
Method in brief: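 hNPC spheres (primary, GW 16-19 fetal cortex), single sphere/well, EGF+FGF medium; 72 h compound, no renewal; BrdU pulse last 16 h; luminescent ELISA; activity vs DMSO baseline; growth-factor withdrawal as positive control.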

[13] = IUF_NPC1a_proliferation_area_72hr: Leibniz Research Institute for Environmental Medicine (IUF) 72-hour Neural Progenitor Cell Proliferation Area Assay (NPC1a) (AID 2284208)
Method in brief: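 hNPC spheres (human fetal cortex, GW 16-19), one per poly-Hema U-bottom well; EGF+FGF medium; dosed day 0, no re-dosing; 72 h, 37C, 5% CO2; phase-contrast sphere area; DMSO = baseline; minus-GF = positive ctrl.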

[14] = CCTE_Mundy_HCI_Cortical_Synap_Neur_Matur_NeuriteSpotCountPerNeuriteLength: CCTE's Synaptogenesis and Neurite Maturation Assay in rat cortical cells for Neurite Spot Count per Neurite Length, Mundy Lab (AID 2284210)
Method in brief: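 Rat primary cortical cultures, glia arrested with AraC at DIV 5, were dosed with media change at DIV 7 and fixed at DIV 12. Synaptophysin puncta per MAP2-labelled neurite length were quantified by high-content imaging versus DMSO.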

[15] = CCTE_Mundy_HCI_Cortical_NOG_NeuriteCount: CCTE's Neurite Outgrowth Assay in rat cortical cells for Neurite Count, Mundy Lab (AID 2284212);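 also: cells fixed about two days after chemical exposure began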
Method in brief: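 Neurite number per cell from high-content imaging of betaIII-tubulin immunostaining, with Hoechst nuclear counterstain.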

[16] = CCTE_Mundy_HCI_Cortical_NOG_NeuriteLength: CCTE's Neurite Outgrowth Assay in rat cortical cells for Neurite Length, Mundy Lab (AID 2284213);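 also: neurites imaged about 48 to 50 h after chemical exposure began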
Method in brief: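 Neurite length was read by high-content imaging of βIII-tubulin-labelled neurites in rat primary cortical cultures. Activity was fitted relative to DMSO.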

Measured: AC50

[CH3][Hg][Cl]
active: [1] 86.7 nM | [2] 275 nM | [3] 164 nM | [4] 536 nM | [5] 309 nM | [6] 182 nM | [7] 636 nM | [8] 283 nM | [9] 134 nM | [10] 306 nM | [11] 5 µM | [12] 906 nM and 968 nM | [13] 370 nM | [14] 881 nM | [15] 493 nM | [16] 222 nM and 316 nM
